These results are taken from PubChem BioAssay AID651658 (Broad Institute, 2012).

The whole screen tested about 340,000 compounds, of which about 5,100 (1.5%) were called active.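 The calls were made as follows: active = mean Tm shift, scaled 0 neutral to 100 positive control, at about 1.3% or above, every replicate too (limit read from the data); inconclusive = no clear call, values can overlap the other calls; inactive = the rest.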 Shown is part of a subset that was picked to be rich in actives.

The target of the assay is Fibroblast growth factor 22 (Homo sapiens) (UniProt Q9HCT0). The assay is described as follows: FGF22 ligand-induced thermal stabilization – biophysical, thermal shift, single point, FGF22 synaptogenesis inhibitor project, primary screen (AID 651658). Particulars: recombinant FGF22 thermal shift, SYPRO orange fluorescence; at 9.99 µM; stronger effect = higher value; percent of sucrose octasulfate shift, DMSO zero.
Chain of Fibroblast growth factor 22 (Homo sapiens) (Q9HCT0 whole entry, looked up): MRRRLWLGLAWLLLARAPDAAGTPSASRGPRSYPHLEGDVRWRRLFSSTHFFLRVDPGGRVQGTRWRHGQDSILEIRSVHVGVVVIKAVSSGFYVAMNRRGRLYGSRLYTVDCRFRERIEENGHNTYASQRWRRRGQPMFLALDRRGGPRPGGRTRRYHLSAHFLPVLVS
`CCn1c(-c2ccncc2)n[nH]c1=S`: the activity (Tm shift, normalised) was 0.117% (inactive).

With `O=C(C[C@H]1CC[C@@H](NC(=O)c2ccc(F)cc2)[C@@H](CO)O1)NCc1ccncn1`, the activity (Tm shift, normalised) was -0.132% (inactive). In the case of `CSc1ccccc1NC(=O)CN(C)CC(=O)Nc1cccc(Br)c1` it was -0.022% (inactive). In the case of `CC(C)c1cn([C@H]2C[C@@H]3O[C@H](CO)CC[C@@H]3O[C@@H]2CCc2ccc(C#CC3CCCCC3)cc2)nn1` it was 0.095% (inactive). In the case of `CC(=O)O[C@]1(C(C)=O)CC[C@H]2[C@@H]3C=C(C)C4=CC(=O)CC[C@]4(C)[C@H]3CC[C@@]21C` it was -0.13% (inactive); in that of `Cc1noc(C)c1NC(=O)N(C)C[C@H]1OCCCC[C@@H](C)Oc2ccc(NC(=O)NC(C)C)cc2C(=O)N([C@H](C)CO)C[C@@H]1C`, 0.234% (inactive); in that of `O=C(NC1Cc2ccccc2C1)[C@@H]1[C@@H](CO)[C@@H]2Cn3c(ccc(C4=CCCC4)c3=O)[C@H]1N2CC1CC1`, 0.451% (inactive). As to `COc1ccc(C2NC(=O)N(C)C(C)=C2[N+](=O)[O-])cc1` (stereo unspecified), the activity (Tm shift, normalised) is 0.013% (inactive). Consider `CCC(C)N(C(=O)COC(=O)c1nc(Cl)ccc1Cl)C1CCS(=O)(=O)C1` (stereo unspecified), for which the activity (Tm shift, normalised) was 0.546% (inactive). With `C[C@]12CCC(=O)C=C1C=CC1C2CC[C@@]2(C)C1CC[C@@]21CCC(=O)O1` (stereo partly specified), the activity (Tm shift, normalised) was 43.7% (active). The result for `CC(C)NC(=O)N1[C@H](CO)[C@@H]2c3ccccc3N(C(=O)Nc3cccc(Cl)c3)C[C@@H]21` reads 0.043% (inactive); that for `Cc1ccc(CN2CCN(Cc3ccccc3-c3ccco3)CC2CCO)o1` (stereo unspecified), 43.4% (active); that for `CCC(=O)N1CCCCN2[C@H](CO)[C@@H](c3ccc(-c4cccnc4)cc3)[C@H]2C1`, 0.191% (inactive). The result for `C[C@H]1CN([C@@H](C)CO)S(=O)(=O)c2ccc(-c3ccccc3F)cc2O[C@H]1CN(C)C(=O)C1CC1` reads 0.047% (inactive). As for `COc1ccc(S(=O)(=O)N2CCCCN3[C@H](CO)[C@H](c4ccc(C5=CCCCC5)cc4)[C@@H]3C2)cc1`, the activity (Tm shift, normalised) was -0.535% (inactive). Turning to `Cc1ccc(NS(=O)(=O)c2ccc(C(=O)NCCCN3CCOCC3)cc2)cc1`, the activity (Tm shift, normalised) is -0.45% (inactive). The result for `COc1ccc(NC(=O)N[C@H]2C=C[C@H](CC(=O)NCc3ccccn3)O[C@H]2CO)cc1` reads 0.256% (inactive); that for `CO[C@H]1CN(C)C(=O)c2cc(NC(=O)C3CCC3)ccc2OC[C@H](C)N(C)C[C@H]1C`, -0.155% (inactive); that for `C[C@H](CO)N1C[C@H](C)[C@H](CN(C)S(=O)(=O)c2cccs2)OCCCC[C@H](C)Oc2ccc(NC(=O)CCCN(C)C)cc2C1=O`, -0.21% (inactive).

Consider `COc1ccc(OCCCn2cccc2/C=C2/C(=N)N3OC(C)=CC3=NC2=O)cc1`, for which the activity (Tm shift, normalised) is 43.6% (active). With `C[C@H]1CN([C@@H](C)CO)C(=O)c2cc(N(C)C)ccc2O[C@@H]1CN(C)Cc1ccccc1`, the activity (Tm shift, normalised) was 0.118% (inactive).

With `O=C(CSc1nnc2ccccn12)c1ccccc1`, the activity (Tm shift, normalised) was -0.056% (inactive). Consider `O=C(NCC(F)(F)F)[C@H]1[C@H](CO)[C@H]2Cn3c(ccc(-c4ccncc4)c3=O)[C@H]2N1Cc1ccncc1`, for which the activity (Tm shift, normalised) is -0.221% (inactive). In the case of `CC(C)CC(=O)Nc1ccc(Cc2ccncc2)cc1` it was -0.02% (inactive).

In the case of `COc1ccc(CNC(=O)CN2C(=O)c3ccccc3S2(=O)=O)cc1`, the activity (Tm shift, normalised) was 0.05% (inactive). In the case of `COc1cc(C(=S)NCc2ccccc2)cc(Br)c1O` it was 44.4% (active); in that of `Cc1cccc(-c2ccc([C@@H]3[C@@H](CO)N4CCCCN(S(=O)(=O)c5cccs5)C[C@H]34)cc2)c1`, -0.206% (inactive); in that of `CC(C)c1cc(N=O)cc(C(C)C)c1O`, -0.097% (inactive). In the case of `CC(C)=CCc1c(O)c(CC=C(C)C)c2occ(-c3ccc(O)cc3)c(=O)c2c1O`, the activity (Tm shift, normalised) was 0.178% (inactive). The result for `Cc1cc(/C=N/NC(=O)c2cccnc2)c(C)n1CC(C)C` reads 43% (active). The result for `OCCC1CN(Cc2ccccc2-c2ccco2)CCN1Cc1ccsc1` (stereo unspecified) reads 0.318% (inactive). The result for `Cc1ccc(S(=O)(=O)N2CCCCC2)cc1C(=O)N(C)CC(=O)Nc1cccc(F)c1` reads -0.088% (inactive); that for `Cc1ccc(S(=O)(=O)NCCC(=O)NCc2ccc(Cl)cc2)cc1C`, -0.011% (inactive); that for `O=C(NN=C1CCC(=NNC(=O)c2cccnc2)CC1)c1cccnc1`, -0.314% (inactive).

`CO[C@H]1CN(C)C(=O)c2cc(NS(=O)(=O)c3ccccc3)ccc2OC[C@H](C)NC[C@@H]1C`: the activity (Tm shift, normalised) is -0.185% (inactive).

On to `O=C(Nc1cccc2ccccc12)c1[nH]c(-c2ccccc2)c2c1C(=O)N(C1CC1)C2=O`, for which the activity (Tm shift, normalised) is -0.298% (inactive).

`C[C@@H]1CN([C@@H](C)CO)C(=O)c2cc(NC(=O)Cc3ccccc3)ccc2O[C@H]1CN(C)CC1CC1`: the activity (Tm shift, normalised) is 0.206% (inactive).

As to `CCCC#Cc1cnc2c(c1)C(=O)N([C@H](C)CO)C[C@H](C)[C@H](CN(C)C(=O)Cc1ccncc1)O2`, the activity (Tm shift, normalised) was 0.077% (inactive).

As for `O=C(C[C@H]1C[C@H]2c3cc(NC(=O)Nc4ccccc4F)ccc3O[C@H]2[C@H](CO)O1)NCc1ccccn1`, the activity (Tm shift, normalised) is 0.07% (inactive). For `COc1ccccc1N(CC(=O)Nc1ccc(C(F)(F)F)cc1)S(C)(=O)=O`, the activity (Tm shift, normalised) was 43.3% (active). As for `COc1ccccc1/C=C/CN1CCC(CO)(Cc2ccccc2)CC1`, the activity (Tm shift, normalised) is 43.2% (active). The result for `Cc1ccc(-n2c(C)cc(C(=O)CSc3nnc4ccccn34)c2C)cc1` reads 43.1% (active). The result for `COc1ccc(-c2ccc3c(c2)[C@H]2[C@H](CCN2C(=O)C2CCOCC2)[C@H](CO)N3C)cc1` reads -0.244% (inactive); that for `O=C(C[C@@H]1C[C@H]2c3cc(NC(=O)NC4CCCC4)ccc3O[C@H]2[C@@H](CO)O1)NC1CCCCC1`, -0.272% (inactive); that for `Cc1cccc(-n2cnc(C(=O)NNC(=S)Nc3ccccc3)c2)n1`, 0.832% (inactive). In the case of `COC(=O)C1=C(N)Oc2c(oc(CO)cc2=O)C1c1c(F)cccc1Cl` (stereo unspecified), the activity (Tm shift, normalised) was 43.6% (active). Regarding `CCCC(=O)Nc1ccc2c(c1)C(=O)N(C)C[C@H](OC)[C@@H](C)CN[C@H](C)CO2`, the activity (Tm shift, normalised) is -0.019% (inactive). In the case of `C[C@H]1CN([C@@H](C)CO)C(=O)c2cc(NC(=O)Nc3ccccc3)ccc2O[C@H]1CN(C)C(=O)Nc1ccc(F)cc1` it was 0.055% (inactive). In the case of `COc1cccc(NC(=O)C[C@@H]2CC[C@H]3[C@@H](COc4ccc(NC(=O)C5CCOCC5)cc4C(=O)N3C)O2)c1` it was -0.165% (inactive). In the case of `COC(=O)Cc1nc2c(N)nc(N)nc2[nH]c1=O` it was 44% (active); in that of `COc1cccc(S(=O)(=O)N2C[C@@H](O)COC[C@H]3O[C@@H](CC(=O)N4CCOCC4)CC[C@@H]32)c1`, -0.291% (inactive). As to `O=C(NCC[C@H]1CC[C@@H](NC(=O)C2CCCC2)[C@@H](CO)O1)c1cc(Cl)cc(Cl)c1`, the activity (Tm shift, normalised) is 0.127% (inactive). The result for `COC(=O)C1=C(C(=O)OC)C(c2cc([N+](=O)[O-])ccc2O)c2sc(=O)[nH]c2S1` (stereo unspecified) reads 43.5% (active). The result for `Cc1cccc(C)c1NC(=O)CNC(=O)C1CCCC1` reads -0.023% (inactive); that for `COc1cccc(S(=O)(=O)N[C@@H]2C=C[C@H](CC(=O)NC3CCC3)O[C@H]2CO)c1`, 0.557% (inactive). The result for `CC(=O)Oc1ccc2c(=O)oc(-c3ccc([N+](=O)[O-])cc3)nc2c1` reads -0.034% (inactive); that for `COc1ccc(S(=O)(=O)N2CC[C@@H]3[C@H](CO)Nc4ccc(C#Cc5cccc(OC)c5)cc4[C@@H]32)cc1`, 0.013% (inactive).

`C[C@H]1CN([C@@H](C)CO)C(=O)c2cccc(NC(=O)Nc3ccccc3)c2O[C@H]1CN(C)S(=O)(=O)c1ccc(Cl)cc1`: the activity (Tm shift, normalised) was -0.286% (inactive).

As to `Cc1ccc(NC(=O)Cn2cnc3c(OCc4ccccc4)ncnc32)cc1C`, the activity (Tm shift, normalised) was 0.021% (inactive). In the case of `COc1ccccc1S(=O)(=O)N(C)C[C@H]1Oc2cc(C#CCC3CCCC3)ccc2S(=O)(=O)N([C@@H](C)CO)C[C@H]1C` it was 0.195% (inactive); in that of `COc1ccc2c3c(n(C)c2c1)[C@H](CO)N(Cc1ccccc1)CC31CN(C(=O)c2ccccc2F)C1`, -0.032% (inactive); in that of `C[C@H](CO)N1C[C@H](C)[C@@H](CN(C)C(=O)Nc2ccc3c(c2)OCO3)Oc2ccc(NS(=O)(=O)c3ccc(Cl)cc3)cc2C1=O`, 0.554% (inactive).

Turning to `CCN(CC)S(=O)(=O)c1ccc(Cl)c(C(=O)NCCN2CCOCC2)c1`, the activity (Tm shift, normalised) was -0.116% (inactive).

Regarding `COCCn1cnc2c1c(=O)n(Cc1ccc(Br)cc1)c(=O)n2Cc1ccccc1`, the activity (Tm shift, normalised) is 0.138% (inactive). The result for `CC(=O)c1c(C)[nH]c(C(=O)Nc2cc(S(=O)(=O)N(C)C)ccc2C)c1C` reads 43.3% (active); that for `Cc1ccc(S(=O)(=O)N[C@H]2CC[C@H](CC(=O)O)O[C@H]2CO)cc1`, 0.52% (inactive); that for `O=C1CN(C(=O)COC(=O)/C=C/c2ccc(F)cc2)c2ccccc2N1`, 0.119% (inactive). The result for `CCCNC(=O)N(C)C[C@@H]1Oc2ncc(-c3cccc(C#N)c3)cc2C(=O)N([C@@H](C)CO)C[C@H]1C` reads 0.077% (inactive); that for `C/C(COc1ccccc1)=N\NC(=O)c1nnn(-c2nonc2N)c1-c1ccc(C)cc1`, 43.2% (active).

As to `COc1ccc(-c2ccc([C@H]3[C@H]4CN(C(=O)c5ccc6c(c5)OCO6)CCCCN4[C@H]3CO)cc2)cc1`, the activity (Tm shift, normalised) is 1.83% (active). The result for `Cc1ccc(-c2ccc3c(c2)O[C@H](CN(C)C(=O)Nc2ccc(C(F)(F)F)cc2)[C@@H](C)CN([C@H](C)CO)S3(=O)=O)cc1` reads 0.037% (inactive).

Turning to `CO[C@H]1CN(C)C(=O)c2ccc(NC(=O)c3ccno3)cc2OC[C@@H](C)N(S(C)(=O)=O)C[C@H]1C`, the activity (Tm shift, normalised) is 0.142% (inactive). In the case of `Cc1ccc(S(=O)(=O)NCCC(=O)Nc2cccc(S(N)(=O)=O)c2)cc1C` it was -0.18% (inactive); in that of `O=C(c1ccc2ccccc2n1)N1CCN(c2ccccc2Cl)CC1`, 43.4% (active). In the case of `C[C@H]1CN([C@@H](C)CO)S(=O)(=O)c2ccc(Br)cc2O[C@H]1CN(C)Cc1ccccn1` it was -0.079% (inactive); in that of `CO[C@H](CN(C)C(=O)c1cnccn1)[C@@H](C)CN([C@@H](C)CO)S(=O)(=O)c1ccccc1`, 0.08% (inactive).
